The record followed here is PubChem BioAssay (NCATS).

The structures appear in SMILES notation. Values joined by “and” are separate entries in the source; they are usually repeats but may differ in a detail not shown here. Equal values may be shown once. Results filed as inconclusive are left out. Active and inactive are the calls of the source. Unless noted, calls follow the shape of the dose curve; as a rule, active = well fitted curve in the direction sought with a large enough effect; inconclusive = small, poorly fitted or top-dose-only effect, or another doubt; inactive = no such curve, though single readings can be large; an effect the other way counts as inactive or inconclusive.

Experiment [1] in a line: qHTS for Activators of Parkin Expression: LOPAC Validation Assay (NLuc Reporter) (AID 720572;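 also: 0% = DMSO and 100% = positive control compound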). Put shortly:
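Cells harboring the Parkin-promoter coincidence reporter were treated for 24 h at seven concentrations. NLuc output was measured sequentially after the FLuc channel and scaled between DMSO and positive control values.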

Experiment [2] in a line: qHTS for Activators of Parkin Expression: LOPAC Validation Assay (FLuc Reporter) (AID 720573;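 also: 0% = DMSO and 100% = positive control compounds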). Put shortly: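 Neuronal cell line stably expressing FLuc/NLuc coincidence reporter under the Parkin promoter, 1,500 cells/well, dosed 24 h after seeding in 7-point series for 24 h at 37 C. FLuc luminescence read; normalized to DMSO and positive control (100%).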
A general note: In qHTS, concentration-response curves come from the screen itself.

The target in experiment [3] is T1, Hexokinase-4 (Homo sapiens) + Glucokinase regulatory protein (Homo sapiens) (UniProt P35557+Q14397). As to the kind of experiment: qHTS assay for inhibitors of recombinant human GCK-GKRP interaction: Diaphorase-coupled assay (AID 743205). The gist of the method: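 Compounds pre-incubated 20 min with substrate, then 10 nM GST-GCK with 10 nM FLAG-GKRP added. GCK activity coupled via G6PDH and diaphorase to resorufin (5 mM glucose, 0.4 mM ATP, 0.15 mM NADP+, pH 7.6), read kinetically over 30 minutes at Ex 525/Em 590 nm.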
T1 sequence (P35557 whole entry, looked up): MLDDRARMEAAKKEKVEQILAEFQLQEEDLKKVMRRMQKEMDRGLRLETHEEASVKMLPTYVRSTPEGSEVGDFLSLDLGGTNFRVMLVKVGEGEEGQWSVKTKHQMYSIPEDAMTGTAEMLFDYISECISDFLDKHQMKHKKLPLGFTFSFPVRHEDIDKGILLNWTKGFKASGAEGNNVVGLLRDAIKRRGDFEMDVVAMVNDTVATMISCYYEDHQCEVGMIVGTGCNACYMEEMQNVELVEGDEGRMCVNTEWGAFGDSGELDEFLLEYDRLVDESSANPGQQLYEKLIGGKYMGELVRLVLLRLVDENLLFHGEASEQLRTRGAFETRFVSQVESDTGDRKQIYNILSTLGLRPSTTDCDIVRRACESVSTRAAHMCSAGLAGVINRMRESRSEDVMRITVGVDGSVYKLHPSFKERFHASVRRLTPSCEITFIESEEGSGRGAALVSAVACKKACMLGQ
T1 sequence (Q14397 whole entry, looked up): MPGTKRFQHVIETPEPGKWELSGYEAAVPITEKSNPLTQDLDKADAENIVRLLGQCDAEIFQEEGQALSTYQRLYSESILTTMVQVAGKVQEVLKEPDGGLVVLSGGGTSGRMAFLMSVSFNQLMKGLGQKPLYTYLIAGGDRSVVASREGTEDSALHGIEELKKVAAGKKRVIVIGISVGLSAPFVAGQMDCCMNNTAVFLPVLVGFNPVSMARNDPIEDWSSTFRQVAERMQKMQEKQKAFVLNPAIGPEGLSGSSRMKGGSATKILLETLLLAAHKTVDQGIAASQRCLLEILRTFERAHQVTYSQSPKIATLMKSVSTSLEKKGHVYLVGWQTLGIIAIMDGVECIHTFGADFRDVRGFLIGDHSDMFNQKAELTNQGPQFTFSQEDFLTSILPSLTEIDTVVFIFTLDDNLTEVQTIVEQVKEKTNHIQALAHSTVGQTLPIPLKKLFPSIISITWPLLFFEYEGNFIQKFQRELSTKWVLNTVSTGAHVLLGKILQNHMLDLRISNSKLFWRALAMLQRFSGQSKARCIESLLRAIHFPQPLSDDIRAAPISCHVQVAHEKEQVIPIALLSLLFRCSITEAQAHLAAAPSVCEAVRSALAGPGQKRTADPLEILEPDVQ

Experiment [4] addresses T1, Hexokinase-4 (Homo sapiens) + Glucokinase regulatory protein (Homo sapiens). As to the kind of experiment: qHTS assay for inhibitors of recombinant human GCK-GKRP interaction: ADP-Glo assay (AID 743206).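 Also: plate controls were DMSO plus enzyme for no effect and no enzyme for full effect.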 Put shortly:
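Pin-transferred compounds meet a 15 nM GST-GCK/15 nM FLAG-GKRP/2 uM S6P mix (dispense concentrations). ATP is then added to 0.4 mM final with 5 mM glucose, and the reaction runs 60 min at room temperature. ADP is quantified luminescently.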

Experiment [5] is described as follows: qHTS Assay for Identifying Gametocytocidal Compounds (AID 743244).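 Also: % is scaled to controls: 0 for no effect and ±100 for the full control effect; actives lower the fluorescent signal which means gametocytes are killed.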 The settings on record: P. falciparum 3D7 stage III-V gametocytes, alamarBlue, 72 h; max response: stronger effect = lower value. Put shortly:
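Viability read-out was resazurin reduction (alamarBlue, 24 h) measured at Ex 525/Em 598 nm. Beforehand, late-stage (III-V) 3D7 P. falciparum gametocytes at 20,000 cells/well were incubated with compound 72 h at 37C under 5% CO2.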

Experiment [6] is described as follows: qHTS assay for measurement of the activity of small molecule inhibitors on Zika virus induced Caspase-3 activity in human iPSC derived neural progenitor cells (hNPCs) (AID 1224857). Also: % of control where 0% means no effect; nearly all actives have a fitted effect of over 65% in size. Put shortly:
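Percent inhibition of virus-induced caspase-3/7 luminescence (Caspase-Glo), scaled between uninfected cells and Zika-infected cells. hNPCs received compound 1 hr before ZIKV at 2 FFU/cell, with 6 hours infection at 37 C.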

A short description of experiment [7]: qHTS assay for measurement of the activity of small molecule inhibitors on Zika virus induced Caspase-3 activity in human astrocytoma cells (AID 1224859).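 Also: plate controls were ZIKV-infected untreated cells for no effect and uninfected cells for full effect.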 Put shortly: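 Luminescent caspase-3/7 read-out (30 min reagent, room temperature) in human SNB-19 cells infected 6 h with ZIKV (2 FFU/cell) after 1 h compound pre-incubation; Data were normalised to uninfected and infected wells.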

Experiment [8] can be described thus: qHTS profiling for inhibitors of Plasmodium falciparum (3D7) proliferation (AID 743322).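 Also: infected erythrocytes exposed to compound for 72 h before lysis; 100% = DMSO vehicle wells and 0% = 0.29 µM artemisinin.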 The settings on record: P. falciparum 3D7 proliferation; at 28.7 µM (top of the series) unless noted. Put shortly: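 Parasite DNA was quantified by SYBR Green I fluorescence (ex 485, em 535 nm) after overnight lysis in saponin/Triton buffer at room temperature. Cultures at 0.3% parasitemia and 2.5% hematocrit were first exposed to compound for 72 h at 37 C; signals were normalised to artemisinin (0.29 uM) and vehicle wells.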

The nature of experiment [9]: qHTS profiling for inhibitors of Plasmodium falciparum (DD2) proliferation (AID 743323; call rule not given here). The settings on record: lower = more inhibition; at 28.7 µM (top of the series) unless noted. Put shortly: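 Parasite proliferation measured via DNA-dye fluorescence, as uninfected erythrocytes lack DNA. Cultures at 0.3% parasitemia and 2.5% hematocrit incubated 72 h with compound; signal scaled between vehicle and 0.29 uM artemisinin wells.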

The nature of experiment [10]: qHTS profiling for inhibitors of Plasmodium falciparum (HB3) proliferation (AID 743324).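 Also: 100% = DMSO vehicle wells and 0% = artemisinin-treated control wells.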 The settings on record: Plasmodium falciparum HB3 blood-stage proliferation; at 28.7 µM (top of the series) unless noted. The gist of the method: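 SYBR Green fluorescence (485 ex/535 em) of lysed cultures, incubated overnight at room temperature in the dark, quantifies parasite DNA. Infected erythrocytes at 0.3% parasitemia and 2.5% hematocrit were exposed 72 h; values normalized to DMSO and 0.29 uM artemisinin controls.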

For experiment [11], the target named is T1, Hexokinase-4 (Homo sapiens) + Glucokinase regulatory protein (Homo sapiens). As to the kind of experiment: qHTS assay for inhibitors of recombinant human GCK-GKRP interaction: HTRF assay (AID 743207).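 Also: 0% = DMSO with GCK present and -100% = DMSO wells lacking GCK.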 Put shortly: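 HTRF binding of 5 nM GST-GCK and 5 nM FLAG-GKRP with 2 uM S6P in pH 7.1 Hepes buffer (MgCl2, KCl, DTT, Tween 20, BSA). Anti-FLAG XL665 and anti-GST donor added, 60 min at room temperature; 665/615 nm read, normalized to with- and without-GCK controls.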

`CSc1ccccc1N1CCN(CCCCCC(=O)NC2CCCc3ccccc32)CC1` (stereo not given): the Potency entry in experiment [1], in [2], in experiment [4], in experiment [6] and in [7] was “inactive” in each case. Further, the outcome in [3] was inactive. Moreover, the max response in experiment [5] is 6.9% (inactive).

Molecule `C=CCc1cccc(/C=N/NC(=O)CN2CCN(Cc3ccccc3)CC2)c1O` returned a remaining parasite growth % (stronger effect = lower value) in [8] of 16.2%. In [9], this molecule yielded an activity, percent of control of 11.8%. The remaining proliferation (% of control), lower = more inhibition in [10] was found to be 9.08%.

As for `CC(N)C(=O)OC(C)(C)Cc1ccc(Cl)cc1` (stereo not given), the Potency result in [1], in [2], in experiment [4], in experiment [11] and in [7] was “inactive” in each case. Moreover, the result in experiment [3] was inactive. In addition, the max response in experiment [5] was 11% (inactive) and 11.7% (inactive).

Turning to `CC(=O)/C=C1\C(=O)N(C)c2ccccc21`, the Potency result in experiment [1], in experiment [2], in experiment [4], in experiment [11] and in experiment [7] was “inactive” each time. In experiment [3], the result was inactive. The max response in experiment [5] is -11.9% (inactive).

In the case of `N#C/C(=C\c1ccc(O)c(O)c1)C(=O)c1ccc(O)c(O)c1`, the Potency entry in [1], in experiment [2], in experiment [4], in [11] and in experiment [7] was “inactive” in each case. Also, the result in experiment [3] was inactive. In addition, the max response in [5] is 10.5% (inactive).

Turning to `CCC1C(=O)OCC1Cc1cncn1C` (stereo not given), the Potency result in experiment [1], in [2], in experiment [4], in experiment [11] and in experiment [7] was “inactive” in each case. For the same molecule, the result in experiment [3] was inactive. The max response in experiment [5] is -1.02% (inactive) and -1.03% (inactive) and -9.17% (inactive).

Take `CCc1c(C(=O)NCCc2ccc(N3CCCCC3)cc2)[nH]c2ccc(Cl)cc12`: the Potency entry in experiment [1], in [2], in experiment [4] and in experiment [7] was “inactive” each time. Also, in experiment [3], the outcome was inactive. In addition, the max response in [5] was 11.6% (inactive).

Turning to `CN(C)C(N)=NCCC[C@H](N)C(=O)O`, the Potency entry in experiment [1], in experiment [2], in experiment [4], in experiment [11] and in [7] was “inactive” in each case. Also, the result in experiment [3] was inactive. In addition, the max response in experiment [5] was -2.52% (inactive).

`CC(COc1ccc(/C=C/c2ccccc2)cc1)[N+](C)(C)C` (stereo not given): the Potency result in [1], in [2], in experiment [4], in experiment [11] and in [7] was “inactive” throughout. In addition, the outcome in experiment [3] was inactive.

Take `NC(=S)c1ccc[n+]([C@@H]2O[C@@H](COP(=O)([O-])OP(=O)(O)OC[C@H]3O[C@@H](n4cnc5c(N)ncnc54)[C@H](OP(=O)(O)O)[C@@H]3O)C(O)C2O)c1` (stereo not given in full): the Potency result in experiment [1], in experiment [2], in [4], in [11] and in experiment [7] was “inactive” each time. The outcome in [3] was inactive. Also, the max response in experiment [5] is 5.56% (inactive).

On to `CNCC[C@H](Oc1ccc(C(F)(F)F)cc1)c1ccccc1`, for which the Potency entry in experiment [1], in experiment [2], in [4], in experiment [11] and in experiment [7] was “inactive” throughout. Also, in experiment [3], the result was inactive.

Regarding `N=c1ccn2c(n1)O[C@H]1[C@H](O)[C@@H](CO)O[C@H]12`, the Potency result in [1], in [2], in experiment [4], in experiment [11] and in experiment [7] was “inactive” throughout. In experiment [3], the outcome was inactive.

Consider `O=C1O/C(=C/Br)CCC1c1cccc2ccccc12` (stereo not given), for which the Potency entry in experiment [1], in experiment [2], in [4], in experiment [11] and in experiment [7] was “inactive” each time. In addition, the outcome in experiment [3] was inactive. Further, in [5], the max response was 7.23% (inactive).

On to `CCCCCC(O)c1cccc(OCc2ccc3ccccc3n2)c1` (stereo not given), for which the Potency entry in experiment [1], in [2], in experiment [4], in [11] and in [7] was “inactive” throughout. Also, the outcome in experiment [3] was inactive. For the same molecule, in experiment [5], the max response is 5.39% (inactive).
